Data: the supplement of paper PMC10849652
Targets with a hit are over-represented here; the source holds about 8,800 in all. About 0.5% of all pairs of compound and target were hits.

Experiments:
Assay in all cases: log2 fold change, soluble protein after heating vs DMSO (PISA); higher = thermal stabilisation; K562 lysate, 10 uM; active = over 0.2 and 3.5 SD of the protein, either way, in both replicates (recomputed)
vemurafenib = compound: CCCS(=O)(=O)Nc1ccc(F)c(C(=O)c2c[nH]c3ncc(-c4ccc(Cl)cc4)cc23)c1F [vemurafenib]
How it was run: (§1)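 Soluble protein was defined as the supernatant remaining after 21,000xg for 90 min, following pooling of heated aliquots and adjustment to 0.5% NP-40 at 4°C. Before that, crude K562 extract at 1 mg/mL protein in PBS pH 7.4 with 1 mM MgCl2 was treated with 10 μM compound for 30 min and heated for 3 min across 48°C-58°C. Quantification used TMTpro 16plex LC-MS/MS with channel sums equalised, and values are log-two fold changes in thermal stability relative to solvent controls from duplicates.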

[1] = compound: CCCS(=O)(=O)Nc1ccc(F)c(C(=O)c2c[nH]c3ncc(Cl)cc23)c1F
How it was run: as §1

barasertib = compound: CCN(CCCOc1ccc2c(Nc3cc(CC(=O)Nc4cccc(F)c4)[nH]n3)ncnc2c1)CCOP(=O)(O)O [barasertib]
How it was run: as §1

[2] = compound: CC[C@@H]1C(=O)N(C)c2cnc(Nc3ccc(C(=O)NC4CCN(C)CC4)cc3OC)nc2N1C1CCCC1
How it was run: as §1

volasertib = compound: CC[C@@H]1C(=O)N(C)c2cnc(Nc3ccc(C(=O)N[C@H]4CC[C@H](N5CCN(CC6CC6)CC5)CC4)cc3OC)nc2N1C(C)C [volasertib]
How it was run: as §1

[3] = compound: CCn1c(C(=O)N(C2CC2)C2CC2)cc2c3c(ncn3C)c(Nc3cc(C)n(C)n3)nc21
How it was run: as §1

[4] = compound: CCn1cc(-c2ccnc3[nH]c(-c4cccc(CN(C)C)c4)cc23)c(-c2ccc(NC(=O)N(C)C)cc2)n1
How it was run: as §1

[5] = compound: CN1CCC(CNc2ccc3ncc(-c4cccc(OC(F)(F)F)c4)n3n2)CC1
How it was run: as §1

saracatinib = compound: CN1CCN(CCOc2cc(OC3CCOCC3)c3c(Nc4c(Cl)ccc5c4OCO5)ncnc3c2)CC1 [saracatinib]
How it was run: as §1

sotrastaurin = compound: CN1CCN(c2nc(C3=C(c4c[nH]c5ccccc45)C(=O)NC3=O)c3ccccc3n2)CC1 [sotrastaurin]
How it was run: as §1

alvocidib = compound: CN1CC[C@H](c2c(O)cc(O)c3c(=O)cc(-c4ccccc4Cl)oc23)[C@H](O)C1 [alvocidib]
How it was run: as §1

Tubastatin A = compound: CN1CCc2c(c3ccccc3n2Cc2ccc(C(=O)NO)cc2)C1 [Tubastatin A]
How it was run: as §1

[6] = compound: CNC(=O)C1=CC=CC=C1NC2=NC(=NC=C2Cl)NC3=C(C=C(C=C3)N4CCOCC4)OC
How it was run: as §1

defactinib = compound: CNC(=O)c1ccc(Nc2ncc(C(F)(F)F)c(NCc3nccnc3N(C)S(C)(=O)=O)n2)cc1 [defactinib]
How it was run: as §1

[7] = compound: CNc1nc(-c2ccc3c(N)n[nH]c3c2)cc(N2C[C@@H](C(=O)NC3CCCCC3)CC[C@H]2C)n1
How it was run: as §1

encorafenib = compound: COC(=O)N[C@@H](C)CNc1nccc(-c2cn(C(C)C)nc2-c2cc(Cl)cc(NS(C)(=O)=O)c2F)n1 [encorafenib]
How it was run: as §1

[8] = compound: COC(=O)[C@H](CCSC)NC(=O)C1=C(C=C(C=C1)NC[C@H](CS)N)C2=CC=CC=C2
How it was run: as §1

alisertib = compound: COc1cc(Nc2ncc3c(n2)-c2ccc(Cl)cc2C(c2c(F)cccc2OC)=NC3)ccc1C(=O)O [alisertib]
How it was run: as §1

[9] = compound: COc1cc2nc(-c3cc(F)ccc3O)nc(N[C@@H]3CNC[C@H]3C(C)(C)O)c2cc1OC
How it was run: as §1

gefitinib = compound: COc1cc2ncnc(Nc3ccc(F)c(Cl)c3)c2cc1OCCCN1CCOCC1 [gefitinib]
How it was run: as §1

Measured: log2 fold change

CHD3 isoform 3 (UniProt Q12873)
Sequence of UniProt Q12873 (Q12873 whole entry, looked up): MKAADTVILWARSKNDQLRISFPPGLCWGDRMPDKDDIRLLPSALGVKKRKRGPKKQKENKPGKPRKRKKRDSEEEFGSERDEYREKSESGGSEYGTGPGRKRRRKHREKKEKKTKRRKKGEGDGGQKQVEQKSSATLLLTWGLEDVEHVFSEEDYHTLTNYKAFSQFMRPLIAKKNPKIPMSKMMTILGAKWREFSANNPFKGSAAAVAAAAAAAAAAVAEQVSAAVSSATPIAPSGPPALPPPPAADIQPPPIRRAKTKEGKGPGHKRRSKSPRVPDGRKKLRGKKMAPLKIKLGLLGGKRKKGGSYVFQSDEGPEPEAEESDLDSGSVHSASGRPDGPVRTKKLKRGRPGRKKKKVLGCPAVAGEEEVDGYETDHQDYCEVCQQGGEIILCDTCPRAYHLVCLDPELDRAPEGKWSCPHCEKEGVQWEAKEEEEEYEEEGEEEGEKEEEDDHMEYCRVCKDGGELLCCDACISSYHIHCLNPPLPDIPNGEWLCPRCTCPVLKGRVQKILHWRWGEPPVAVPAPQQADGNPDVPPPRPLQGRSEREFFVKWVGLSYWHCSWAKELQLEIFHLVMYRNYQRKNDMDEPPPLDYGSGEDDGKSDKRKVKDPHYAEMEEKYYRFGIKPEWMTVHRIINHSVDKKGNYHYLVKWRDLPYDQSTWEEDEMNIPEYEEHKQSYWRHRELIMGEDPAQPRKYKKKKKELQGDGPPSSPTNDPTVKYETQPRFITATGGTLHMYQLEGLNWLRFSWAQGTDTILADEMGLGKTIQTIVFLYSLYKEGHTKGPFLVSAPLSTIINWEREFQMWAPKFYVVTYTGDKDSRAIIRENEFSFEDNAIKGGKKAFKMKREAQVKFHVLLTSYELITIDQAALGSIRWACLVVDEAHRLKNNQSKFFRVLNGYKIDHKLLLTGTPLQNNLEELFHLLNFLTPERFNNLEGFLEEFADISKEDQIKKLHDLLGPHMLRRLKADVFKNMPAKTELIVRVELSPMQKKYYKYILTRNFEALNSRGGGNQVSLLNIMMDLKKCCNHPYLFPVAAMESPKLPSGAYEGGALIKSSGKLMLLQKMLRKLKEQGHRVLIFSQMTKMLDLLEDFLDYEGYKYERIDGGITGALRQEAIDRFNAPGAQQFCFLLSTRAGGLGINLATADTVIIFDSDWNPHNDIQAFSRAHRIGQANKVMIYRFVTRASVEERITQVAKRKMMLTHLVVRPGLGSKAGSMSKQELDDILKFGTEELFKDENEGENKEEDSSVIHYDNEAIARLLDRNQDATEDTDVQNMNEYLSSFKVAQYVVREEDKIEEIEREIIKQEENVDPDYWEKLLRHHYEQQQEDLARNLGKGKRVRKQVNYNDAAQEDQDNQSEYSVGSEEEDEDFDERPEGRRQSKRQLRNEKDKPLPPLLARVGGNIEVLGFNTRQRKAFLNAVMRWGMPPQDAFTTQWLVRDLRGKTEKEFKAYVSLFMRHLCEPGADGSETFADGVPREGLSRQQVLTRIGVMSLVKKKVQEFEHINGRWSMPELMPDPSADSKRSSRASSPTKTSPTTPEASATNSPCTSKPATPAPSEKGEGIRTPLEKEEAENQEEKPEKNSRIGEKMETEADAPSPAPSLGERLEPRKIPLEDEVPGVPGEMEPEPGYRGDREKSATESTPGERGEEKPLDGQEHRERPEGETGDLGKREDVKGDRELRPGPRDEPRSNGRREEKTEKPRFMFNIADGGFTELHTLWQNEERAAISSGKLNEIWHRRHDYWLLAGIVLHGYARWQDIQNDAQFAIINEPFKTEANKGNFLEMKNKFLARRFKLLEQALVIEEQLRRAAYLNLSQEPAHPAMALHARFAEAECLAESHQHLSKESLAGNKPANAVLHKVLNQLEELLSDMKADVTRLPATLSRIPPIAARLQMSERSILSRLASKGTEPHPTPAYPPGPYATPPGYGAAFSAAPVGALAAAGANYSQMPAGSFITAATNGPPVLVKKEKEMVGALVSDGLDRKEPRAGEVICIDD
inactive: vemurafenib -0.033 | [1] 0.009 | barasertib 0.035 | [2] -0.02 | volasertib -0.018 | [3] -0.039 | [4] -0.066 | [5] -0.027 | saracatinib 0.001 | sotrastaurin 0.004 | alvocidib 0.003 | Tubastatin A -0.074 | [6] 0.015 | defactinib 0.006 | [7] 0.02 | encorafenib 0.029 | [8] 0.085 | alisertib 0.047 | [9] 0.01 | gefitinib -0.014

CAD (UniProt P27708)
Sequence of UniProt P27708 (P27708 whole entry, looked up): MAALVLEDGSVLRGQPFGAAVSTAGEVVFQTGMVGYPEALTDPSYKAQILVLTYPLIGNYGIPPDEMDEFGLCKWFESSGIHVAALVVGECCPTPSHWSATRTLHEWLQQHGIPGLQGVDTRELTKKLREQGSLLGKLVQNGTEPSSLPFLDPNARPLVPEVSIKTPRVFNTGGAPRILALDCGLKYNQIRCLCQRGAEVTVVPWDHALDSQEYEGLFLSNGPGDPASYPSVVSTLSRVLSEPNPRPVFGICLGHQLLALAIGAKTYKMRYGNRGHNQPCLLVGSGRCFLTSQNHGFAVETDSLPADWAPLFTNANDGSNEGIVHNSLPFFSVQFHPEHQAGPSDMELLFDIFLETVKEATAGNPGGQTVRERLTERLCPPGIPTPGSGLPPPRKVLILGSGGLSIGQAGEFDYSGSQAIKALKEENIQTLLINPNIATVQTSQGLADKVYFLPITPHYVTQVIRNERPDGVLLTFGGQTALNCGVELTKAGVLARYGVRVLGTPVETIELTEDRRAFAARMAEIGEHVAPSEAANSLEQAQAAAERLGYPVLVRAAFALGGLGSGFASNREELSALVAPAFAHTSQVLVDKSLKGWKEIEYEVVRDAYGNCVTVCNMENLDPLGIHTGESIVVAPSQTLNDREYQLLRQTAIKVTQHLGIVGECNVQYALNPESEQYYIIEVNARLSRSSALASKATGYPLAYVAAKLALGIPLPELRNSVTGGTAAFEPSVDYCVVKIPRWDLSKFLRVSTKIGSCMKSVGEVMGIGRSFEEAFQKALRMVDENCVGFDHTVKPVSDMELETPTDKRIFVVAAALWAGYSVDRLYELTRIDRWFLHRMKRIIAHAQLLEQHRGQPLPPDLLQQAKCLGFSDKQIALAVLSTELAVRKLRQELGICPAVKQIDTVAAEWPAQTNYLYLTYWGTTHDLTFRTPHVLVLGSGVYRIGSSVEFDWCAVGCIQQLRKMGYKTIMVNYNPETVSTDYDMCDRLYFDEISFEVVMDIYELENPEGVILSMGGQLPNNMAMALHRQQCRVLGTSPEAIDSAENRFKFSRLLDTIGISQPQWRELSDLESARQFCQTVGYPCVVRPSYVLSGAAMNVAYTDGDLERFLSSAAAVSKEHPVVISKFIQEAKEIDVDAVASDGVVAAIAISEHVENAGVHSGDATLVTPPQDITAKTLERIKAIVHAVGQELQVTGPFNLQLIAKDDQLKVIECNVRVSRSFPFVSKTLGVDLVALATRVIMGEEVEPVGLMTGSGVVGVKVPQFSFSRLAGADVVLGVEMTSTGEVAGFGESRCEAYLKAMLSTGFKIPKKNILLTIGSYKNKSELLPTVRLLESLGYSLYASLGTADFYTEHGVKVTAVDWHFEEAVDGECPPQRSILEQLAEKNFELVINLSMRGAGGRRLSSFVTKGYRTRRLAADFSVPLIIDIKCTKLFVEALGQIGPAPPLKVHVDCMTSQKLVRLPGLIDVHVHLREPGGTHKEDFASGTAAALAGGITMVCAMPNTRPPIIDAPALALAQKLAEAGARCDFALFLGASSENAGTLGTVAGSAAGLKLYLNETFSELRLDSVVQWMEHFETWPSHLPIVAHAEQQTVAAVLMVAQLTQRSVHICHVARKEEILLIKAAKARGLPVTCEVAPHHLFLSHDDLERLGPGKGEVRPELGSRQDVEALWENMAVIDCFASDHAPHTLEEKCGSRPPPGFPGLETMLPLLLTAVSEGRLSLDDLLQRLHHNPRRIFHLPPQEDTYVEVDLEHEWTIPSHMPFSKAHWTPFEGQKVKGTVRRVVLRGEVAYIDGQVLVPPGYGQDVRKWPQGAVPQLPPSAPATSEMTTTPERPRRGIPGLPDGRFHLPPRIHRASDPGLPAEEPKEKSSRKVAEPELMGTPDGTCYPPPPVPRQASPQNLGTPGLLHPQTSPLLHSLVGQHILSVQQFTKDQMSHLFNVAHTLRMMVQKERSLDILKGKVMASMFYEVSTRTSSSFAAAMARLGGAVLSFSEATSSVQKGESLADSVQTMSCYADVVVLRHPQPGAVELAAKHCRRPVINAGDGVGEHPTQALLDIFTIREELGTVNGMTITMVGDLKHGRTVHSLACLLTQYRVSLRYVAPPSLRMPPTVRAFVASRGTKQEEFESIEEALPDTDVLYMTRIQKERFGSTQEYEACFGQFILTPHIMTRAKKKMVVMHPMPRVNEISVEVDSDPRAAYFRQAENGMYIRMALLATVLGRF
inactive: vemurafenib 0.005 | [1] 0.026 | barasertib -0.004 | [2] -0.037 | volasertib -0.069 | [3] 0.012 | [4] -0.085 | [5] 0.003 | saracatinib -0.004 | sotrastaurin 0.003 | alvocidib 0 | Tubastatin A -0.063 | [6] 0.01 | defactinib -0.022 | [7] -0.008 | encorafenib 0.001 | [8] 0.067 | alisertib -0.007 | [9] -0.015 | gefitinib -0.032

BET1 (UniProt O15155)
active: [8] -0.214
inactive: vemurafenib 0.107 | [1] -0.012 | barasertib 0.028 | [2] -0.019 | volasertib 0.032 | [3] -0.021 | [4] 0.044 | [5] -0.009 | saracatinib 0.031 | sotrastaurin -0.033 | alvocidib 0.07 | Tubastatin A -0.038 | [6] 0.033 | defactinib 0.058 | [7] 0.027 | encorafenib -0.062 | alisertib -0.023 | [9] -0.022 | gefitinib -0.045

CENPQ (UniProt Q7L2Z9)
Sequence of UniProt Q7L2Z9 (Q7L2Z9 whole entry, looked up): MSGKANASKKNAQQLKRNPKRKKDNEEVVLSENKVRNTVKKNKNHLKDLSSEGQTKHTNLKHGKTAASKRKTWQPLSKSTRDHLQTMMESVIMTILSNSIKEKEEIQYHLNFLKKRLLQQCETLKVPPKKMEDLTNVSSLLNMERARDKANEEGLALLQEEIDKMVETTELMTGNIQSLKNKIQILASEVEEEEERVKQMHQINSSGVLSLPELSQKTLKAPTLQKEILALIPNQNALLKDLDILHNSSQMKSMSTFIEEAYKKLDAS
inactive: vemurafenib 0.069 | [1] -0.167 | barasertib 0.038 | [2] -0.023 | volasertib -0.115 | [3] -0.084 | [5] 0.095 | saracatinib 0.033 | sotrastaurin 0.023 | alvocidib -0.122 | Tubastatin A -0.016 | [6] 0.032 | defactinib -0.085 | [7] 0.055 | encorafenib 0.169 | [8] 0.025 | alisertib 0 | [9] -0.068 | gefitinib 0.091
active: [4] -0.44

CHCHD2 (UniProt Q9Y6H1)
Sequence of UniProt Q9Y6H1 (Q9Y6H1 whole entry, looked up): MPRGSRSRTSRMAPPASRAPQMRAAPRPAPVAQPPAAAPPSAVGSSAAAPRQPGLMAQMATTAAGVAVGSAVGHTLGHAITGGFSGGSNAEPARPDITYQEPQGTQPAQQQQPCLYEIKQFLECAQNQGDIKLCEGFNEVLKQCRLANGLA
inactive: vemurafenib 0.076 | [1] -0.025 | barasertib 0.011 | [2] 0.102 | volasertib 0.086 | [3] 0.108 | [4] 0.16 | [5] -0.094 | saracatinib -0.011 | sotrastaurin 0.054 | alvocidib -0.061 | Tubastatin A 0.031 | [6] -0.003 | defactinib -0.079 | [7] -0.024 | encorafenib -0.044 | [8] -0.126 | alisertib -0.051 | [9] -0.033 | gefitinib 0.28

ATG13 isoform 2 (UniProt O75143)
active: [4] -0.281
inactive: vemurafenib -0.05 | [1] 0.042 | barasertib 0.024 | [2] 0.036 | volasertib 0.007 | [3] 0.015 | [5] 0.077 | saracatinib 0.005 | sotrastaurin 0.053 | alvocidib -0.106 | Tubastatin A -0.035 | [6] 0.013 | defactinib 0.03 | [7] 0.026 | encorafenib 0.054 | [8] -0.045 | alisertib 0.038 | [9] 0.017 | gefitinib -0.013

CDK2 (UniProt P24941)
active: alvocidib 0.304
inactive: vemurafenib -0.012 | [1] 0.012 | barasertib -0.01 | [2] -0.059 | volasertib -0.025 | [3] 0.008 | [4] -0.055 | [5] 0.167 | saracatinib -0.017 | sotrastaurin 0.09 | Tubastatin A 0.021 | [6] 0.08 | defactinib 0.196 | [7] 0.048 | encorafenib 0.016 | [8] -0.012 | alisertib -0.01 | [9] 0.072 | gefitinib -0.012

ATG4B (UniProt Q9Y4P1)
Sequence of UniProt Q9Y4P1 (Q9Y4P1 whole entry, looked up): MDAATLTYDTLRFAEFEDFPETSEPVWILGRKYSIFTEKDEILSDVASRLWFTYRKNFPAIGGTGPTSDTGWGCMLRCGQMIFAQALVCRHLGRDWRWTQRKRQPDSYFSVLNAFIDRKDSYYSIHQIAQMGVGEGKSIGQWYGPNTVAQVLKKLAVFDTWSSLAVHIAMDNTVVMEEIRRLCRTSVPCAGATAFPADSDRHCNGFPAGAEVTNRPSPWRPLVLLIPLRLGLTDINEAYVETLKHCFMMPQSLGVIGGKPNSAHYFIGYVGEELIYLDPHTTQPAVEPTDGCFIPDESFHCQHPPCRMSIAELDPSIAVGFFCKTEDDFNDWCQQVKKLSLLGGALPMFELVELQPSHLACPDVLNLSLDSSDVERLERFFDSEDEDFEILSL
inactive: vemurafenib 0.036 | [1] 0.04 | barasertib 0.047 | [2] 0.012 | volasertib -0.05 | [3] 0.008 | [4] 0.148 | [5] -0.105 | saracatinib 0.043 | sotrastaurin 0.039 | alvocidib 0.052 | Tubastatin A -0.129 | [6] 0.025 | defactinib 0 | [7] -0.025 | encorafenib 0 | [8] -0.018 | alisertib 0.053 | [9] 0.02 | gefitinib -0.071
